Results filed as inconclusive are left out. Activity calls are given as the source filed them. How the source made its calls: active means hit-call score of the fitted dose curve at least 0.9, where 1 is the maximum; inconclusive means response in the unintended direction; inactive means score below 0.9.
What follows are compounds tested against Bile acid receptor (Homo sapiens) (UniProt Q96RI1) (assay: ATG_FXR_TRANS: Attagene TRANS-FACTORIAL HepG2 Assay for Farnesoid X Receptor (FXR) (AID 2282979;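 further: hits raise reporter mRNA above DMSO so AC50 marks FXR activation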)). Conditions: HepG2 Attagene TRANS FXR-GAL4 reporter transcription.
Procedure: ATG_TRANS is a cell-based, multiplexed-readout assay that uses HepG2, a human liver cell line, with measurements taken at 24 hours after chemical dosing in a 24-well plate.ATG_FXR_TRANS is one of 30 assay component(s) measured or calculated from the ATG_TRANS assay. It is designed to make measurements of mRNA induction, a form of inducible reporter, as detected with fluorescence intensity signals by Reverse transcription polymerase chain reaction (RT-PCR) and Capillary electrophoresis technology.Data from the assay component ATG_FXR_TRANS was analyzed into 1 assay endpoint. This assay endpoint, ATG_FXR_TRANS, was analyzed in the positive analysis fitting direction relative to DMSO as the negative control and baseline of activity. Using a type of inducible reporter, measures of mRNA for gain-of-signal activity can be used to understand the reporter gene at the transcription factor-level as they relate to the gene NR1H4. Furthermore, this assay endpoint can be referred to as a primary readout, because this assay has produced multiple assay endpoints where this one serves a reporter gene function. To generalize the intended target to other relatable targets, this assay endpoint is annotated to the nuclear receptor intended target family, where the subfamily is non-steroidal.
Human liver HepG2 cells are transiently transfected with multiple reporter transcription units (MRTUs) in 6-well plates using FuGene 6 reagent (Roche; 3 ml FuGene/1 mg DNA). The MRTU constructs are regulated by a cis-regulating element (promoter). […] A major difference between the CIS and TRANS system is that in CIS activities of endogenous TFs are measured, whereas the TRANS assay evaluates changes in activities of exogenous, chimeric NR-Gal4 proteins. […] At the end of 24 hour incubation, total RNA was isolated using TriZol reagent (Invitrogen). The isolated RNA is then reverse-transcribed using oligo(dT) primer and Mo-MLV reverse transcriptase (Invitrogen) with DNAse I (Ambion) treatment for 30 min. The one-tenth of the produced cDNA was amplified by PCR using Taq DNA polymerase (Invitrogen) and two reporter sequence-specific primers. The PCR products were fluorescently labeled by primer extension with 6-arboxyfluorescein (6-FAM) 5'-labeled reporter sequence-specific primer (2 min at 95 C, 20 s at 68 C and 10 min at 72 C) and these products were digested with 5U of HpaI (New England Biolabs) for 2h at 37 C. The fragments were purified using Qiaquick PCR columns (Qiagen), analyzed on an ABI 3130xL genetic analyzer (Applied Biosystems) with peak positions identified by using a set of X-rhodamine (ROX)-labeled MapMarker1000 molecular weight standards (BioVentures). The raw capillary electrophoresis data was processed using Attagraph software (Attagene).

Chain of Bile acid receptor (Homo sapiens) (Q96RI1 whole entry, looked up, the tested form may be a part): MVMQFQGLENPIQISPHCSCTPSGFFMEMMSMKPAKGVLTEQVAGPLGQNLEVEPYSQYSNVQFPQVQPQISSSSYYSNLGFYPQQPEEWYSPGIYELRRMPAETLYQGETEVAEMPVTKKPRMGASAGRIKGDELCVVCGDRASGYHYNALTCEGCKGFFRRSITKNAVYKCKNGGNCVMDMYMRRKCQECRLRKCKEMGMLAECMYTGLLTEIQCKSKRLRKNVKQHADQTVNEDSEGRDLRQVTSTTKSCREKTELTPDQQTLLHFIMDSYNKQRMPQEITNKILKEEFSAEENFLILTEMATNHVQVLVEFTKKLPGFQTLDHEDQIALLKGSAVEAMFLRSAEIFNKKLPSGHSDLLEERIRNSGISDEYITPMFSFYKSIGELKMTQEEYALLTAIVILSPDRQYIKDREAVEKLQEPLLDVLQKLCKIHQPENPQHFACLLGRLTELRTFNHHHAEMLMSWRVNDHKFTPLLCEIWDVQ

SMILES | outcome | AC50
ClCCCCl | inactive | –
O=c1[nH]c2ccccc2n1C1CCN(CCCC(c2ccc(F)cc2)c2ccc(F)cc2)CC1 | inactive | –
Cc1ccccc1OP(=O)(Oc1ccccc1C)Oc1ccccc1C | inactive | –
C=CC(F)(C(F)(F)F)C(F)(F)C(F)(F)F (stereo not given) | inactive | –
Cc1cccc(OP(=O)(Oc2cccc(C)c2)Oc2cccc(C)c2)c1 | inactive | –
c1ccc(-c2cccc(-c3ccccc3)c2)cc1 | inactive | –
CCC[CH2][Sn]([CH2]CCC)([CH2]CCC)[CH2]CCC | inactive | –
CC(C)(C)c1cc([N+](=O)[O-])cc(C(C)(C)C)c1O | inactive | –
CCOP(=S)(OCC)O/N=C(\C#N)c1ccccc1 | inactive | –
Nc1ccc(N)cc1 | inactive | –
Cc1ccc2nc3sc(=O)sc3nc2c1 | inactive | –
Cc1cc(SCc2sc(-c3ccc(C(F)(F)F)c(F)c3)nc2C)ccc1OCC(=O)O | – | 27.1 µM (active)
CCOCn1c(-c2ccc(Cl)cc2)c(C#N)c(Br)c1C(F)(F)F | inactive | –
CCCCCCCCCCCCCCC(Br)C(=O)O (stereo not given) | inactive | –
O=C(NC(=O)c1c(F)cccc1F)Nc1ccc(Cl)cc1 | inactive | –
[F][Sn]([c]1ccccc1)([c]1ccccc1)[c]1ccccc1 | inactive | –
CC(c1ccccc1)(c1ccc(O)cc1)c1ccc(O)cc1 | – | 12.5 µM (active)
O=C/C(Cl)=C(/Cl)C(=O)O | inactive | –
COc1nn(C(=O)NS(=O)(=O)c2ccccc2OC(F)(F)F)c(=O)n1C | inactive | –
C=CCOC(F)(C(F)(F)F)C(F)(F)F | inactive | –

SMILES | outcome | AC50
CCOP(=S)(OCC)OP(=S)(OCC)OCC | inactive | –
CC(C)=CC1C(C(=O)OCc2cccc(Oc3ccccc3)c2)C1(C)C (stereo not given) | inactive | –
CN(C)c1ccc(N=O)cc1 | inactive | –
Cc1cc(C(F)(C(F)(F)F)C(F)(F)F)ccc1NC(=O)c1cccc(I)c1C(=O)NC(C)(C)CS(C)(=O)=O | inactive | –
N#Cc1ccccc1N | inactive | –
CC1(C)[C@H](C(=O)O[C@H](C#N)c2cccc(Oc3ccccc3)c2)[C@@H]1/C=C(\Cl)C(F)(F)F | inactive | –
CCOC(=O)Cc1ccccc1 | inactive | –
Cc1cc(Cl)ccc1O | inactive | –
O=S(=O)(C(Cl)(Cl)Cl)C(Cl)(Cl)Cl | inactive | –
O=C(Nc1ccc(Br)cc1)c1cc(Br)cc(Br)c1O | inactive | –
FC(F)OCC(F)(F)C(F)(F)F | inactive | –
O=NN1CCCCCCC1 | inactive | –
c1csc(-c2ccc(-c3cccs3)s2)c1 | inactive | –
CCCCOP(=O)(CCCC)OCCCC | inactive | –
CCCCS(=O)(=O)Cl | inactive | –
CC(C)C(C)(N)C#N (stereo not given) | inactive | –
CC(C)[N+](=O)[O-] | inactive | –
CN(N=O)c1ccc([N+](=O)[O-])cc1 | inactive | –
CCCCCCCCCCCCN(C)C | inactive | –
[Cl][Sn]([c]1ccccc1)([c]1ccccc1)[c]1ccccc1 | inactive | –
